Screening results (PubChem)
Most compounds without a hit are left out; they make up all but 12% or so of the library.
HP1b binding inh: HTS for Inhibitors of HP1-beta Chromodomain Interactions with Methylated Histone Tails; Chromobox protein homolog 1 (Homo sapiens), P83916; AlphaScreen HP1-beta / biotin-H3K9me3 peptide binding; Potency, µM (titrated, usually from 114 µM), inactives show top-dose activity change, negative = inhibition, usual class: inhibitors; hit rate 0.56% among 390,000; AID 540317, 2011; further: nearly all actives have a fitted effect of over 70% in size
Target sequence (P83916 whole entry, looked up): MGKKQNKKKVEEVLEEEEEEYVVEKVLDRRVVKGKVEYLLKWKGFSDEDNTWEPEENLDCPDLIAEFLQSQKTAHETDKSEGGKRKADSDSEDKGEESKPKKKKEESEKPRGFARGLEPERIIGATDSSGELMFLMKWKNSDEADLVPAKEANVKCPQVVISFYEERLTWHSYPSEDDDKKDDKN
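AlphaScreen: HP1-beta (50 nM) preformed 30 min with biotin-H3(1-18)K9me3 peptide (50 nM) in PBS pH 7.4, 0.01% Tween-20. Compound added for 30 min at RT, then streptavidin donor/nickel chelate acceptor beads (10 ug/mL) for 30 min.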
BAZ2B inh: qHTS Assay for Inhibitors of BAZ2B; Bromodomain adjacent to zinc finger domain protein 2B (Homo sapiens), Q9UIF8; AlphaScreen BAZ2B-H3K14Ac peptide displacement; Potency, µM (top dose mostly 114 µM), without a hit: at the highest dose activity change, negative = inhibition, most hits filed as inhibitors; hit rate 4.4% among 360,000; further: on the % scale 0 is the no-effect control and ±100 the full control effect; nearly all actives have a fitted effect of over 60% in size
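Complex of BAZ2B and biotin-H3K14Ac (50 nM apiece) forms over 30 min at RT, then faces library compounds up to 110 uM for another 30 min; AlphaScreen beads added, 20 min dark incubation, luminescence read.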
Sfp inh: qHTS Assay for Inhibitors of Bacillus subtilis Sfp phosphopantetheinyl transferase (PPTase). 4'-phosphopantetheinyl transferase ffp (Bacillus subtilis), Q9F4F7. Potency, µM, for inactives: largest response in the series, negative = inhibition, usual class: inhibitors. hit rate 3.5% among 310,000. Biochemical Sfp PPTase activity, qHTS. AID 1490, 2009;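 further: the enzyme is Sfp with the accession as filed and its product quenches rhodamine fluorescence; 0% = enzyme reaction without inhibitor and -100% = no enzyme wells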
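Step 1, compound plus 15 nM Sfp-PPTase, 15 min, room temperature. Step 2, add rhodamine-CoA (5 uM) and BHQ-2-YbbR (12.5 uM). Step 3, read 525/598 nm fluorescence at 0 and 30 min.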
JMJD2A Tudor: qHTS Assay for Inhibitors of JMJD2A-Tudor Domain; Lysine-specific demethylase 4A (Homo sapiens), O75164; Potency, µM (series often up to 114 µM), inactives show top-dose activity change, negative = inhibition, most hits filed as inhibitors; hit rate 4.4% among 390,000; AID 504339, 2011; AlphaScreen JMJD2A-Tudor / H3K4me3 peptide binding; further: on the % scale 0 is the no-effect control and ±100 the full control effect; nearly all actives have a fitted effect of over 50% in size
G9a inh: qHTS Assay for Inhibitors of Histone Lysine Methyltransferase G9a | Histone-lysine N-methyltransferase EHMT2 (Homo sapiens), Q96KQ7 | G9a H3K9 monomethylation, AlphaScreen, 2 h | Potency, µM (doses to about 102 µM), without a hit: top-dose activity, negative = inhibition, most hits filed as inhibitors | hit rate 8.8% among 350,000 | AID 504332, 2011; further: on the % scale 0 is the no-effect control and ±100 the full control effect; nearly all actives have a fitted effect of over 75% in size
Target sequence (Q96KQ7 913-1193 limits assumed): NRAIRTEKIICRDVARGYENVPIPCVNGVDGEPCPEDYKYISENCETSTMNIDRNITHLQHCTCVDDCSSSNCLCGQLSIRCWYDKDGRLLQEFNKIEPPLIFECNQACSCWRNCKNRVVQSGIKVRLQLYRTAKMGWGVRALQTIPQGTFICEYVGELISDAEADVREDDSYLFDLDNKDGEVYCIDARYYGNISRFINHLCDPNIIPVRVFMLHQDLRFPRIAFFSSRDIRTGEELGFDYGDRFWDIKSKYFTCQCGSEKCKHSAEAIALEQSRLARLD
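Enzyme 20 nM + cpd, 15 min RT; add b-H3K9 pep 500 nM / SAM 20 uM; 2 h RT; anti-H3K9me1 Ab 0.5 ug/mL + SA donor / anti-rabbit acceptor beads 20 ug/mL each, 10 min; AlphaScreen read.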
* = called active by the depositor; ? = inconclusive; nt = not tested or not shown; ! = repeats disagree; [ ] = another dose, or the depositor's remark. The call rests on the fitted dose curve; in most records, active means well fitted curve in the direction sought with a large enough effect; inconclusive means small, poorly fitted or top-dose-only effect, or another doubt; inactive means no such curve, though single readings can be large; an effect the other way counts as inactive or inconclusive. Potency means the concentration at half of the fitted maximal effect.

SMILES | HP1b binding inh | BAZ2B inh | Sfp inh | JMJD2A Tudor | G9a inh
COc1ccccc1NC(=O)N(Cc1ccc2c(c1)OCO2)C1CCN(Cc2ccccc2)CC1 | -4.0% | ? | nt | ? | ?
O=C(Cc1ccccc1)OCCNC(=O)c1cccnc1 | 19.5% | ? | 0.1% | ? | 22.2%[12.7 µM]
Oc1cc[c]([Hg][Cl])cc1 | nt | nt | 0.0562µM* | nt | ?
CN[C@@H](Cc1c[nH]c2ccccc12)C(=O)O | nt | nt | -5.3% | nt | nt
CN1C(=O)NC(=O)/C(=C/c2ccc([N+](=O)[O-])o2)C1=O | 50.1µM* | 50.1µM* | 17.8µM* | 22.4µM* | nt
Cc1ccc(OCCSC2=NN2c2cc(C)nc(N)n2)cc1 | 39.6% | 6.9% | 12.8% | -1.4% | nt
COc1ccccc1N1CCN(S(=O)(=O)c2ccc3c(c2)oc(=O)n3C)CC1 | 8.1% | ? | 7.5% | -15.8% | 3.3%[59 µM]
CCCCCCn1c(=O)c(C(=O)Nc2nc(CC(=O)OCC)cs2)c(O)c2ccccc21 | 34.9% | 8.2% | 20.5% | 4.1% | nt
CN1CCN(S(=O)(=O)c2cccc(C(=O)N3CCN(c4ccccc4F)CC3)c2)CC1 | 18.1% | 6.7% | nt | -16.8% | 2µM*
O=C1NC(=O)C(=Cc2coc3ccccc3c2=O)C(=O)N1 | -2.4% | nt | 39.8µM* | -22.2% | 35.5µM*
O=C(c1ccccc1)c1ccccc1N=Cc1c(O)[nH]c(=O)[nH]c1=O | 44.6% | ? | 7.1% | -27.4% | ?
CCN1CCN(C(=O)Cc2ccc(C)cc2)CC1 | 26.7% | -11.1% | -2.6% | -5.6% | 7.3%
O=c1[nH]c2ccccc2c(=O)n1-c1cccc(Cl)c1 | 17.2% | -5.8% | 20.5% | 0.9% | -4.2%[59 µM]
CCCN(CC#CCOc1ccc(OC)cc1)CCC | -46.6% | 56.2µM* | -25.1% | 6.31µM* | 8.91µM*
O=c1[nH]c(=S)n(-c2ccccc2F)c(O)c1C=Nc1ccc(N2CCOCC2)cc1 | 9.5% | -21.7% | 0.7% | -19.8% | -8.2%[59 µM]
COc1ccc(C=C2C(=O)NC(=S)NC2=O)cc1 | ? | nt | nt | 89.1µM* | nt
O=[N+]([O-])c1cccc(CN2CCN(Cc3ccc(Br)cc3)CC2)c1 | ? | 20µM* | ? | 20µM* | 3.55µM*
Cc1ccc2[nH]c(C)c(CCNCc3cccnc3)c2c1 | 22.7% | ? | -2.3% | 7.0% | 50.1µM*
Clc1ccc(C2CC3CCC2N3)cn1 (centres undefined) | nt | nt | -11.1% | nt | 41.4%[59 µM]
COc1ccc2c(c1)/C(=C/c1cnc[nH]1)C(=O)N2 | 8.6% | 50.1µM* | 2.1% | -30.2% | 29.9%[59 µM]
COc1cc(/C=C2\C(=O)NC(=O)N(CCc3ccc(F)cc3)C2=O)ccc1O | 32.3% | 0.5% | ? | -9.8% | 39.8µM*
CN(C)CCN=Cc1c(O)n(-c2cccc(C(F)(F)F)c2)c(=O)[nH]c1=O | 41.9% | -6.5% | -1.2% | -15.7% | -9.5%[2.33 µM]
O=C1C=CC(=O)c2c1ccc1c2ccc2ccccc21 | nt | nt | 3.55µM* | nt | 5.01µM*
CNCCc1c[nH]c2ccc(O)cc12 | ? | nt | -0.5% | 22.4µM* | 10µM*
C[C@H]1CN(C2CCC(C#N)(c3ccc(F)cc3)CC2)CC[C@@]1(C(=O)O)c1ccccc1 (some centres undefined) | nt | nt | 11.4% | nt | 25.5%[21.5 µM]
SMILES | HP1b binding inh | BAZ2B inh | Sfp inh | JMJD2A Tudor | G9a inh
CCCN1CCC[C@@H]2Cc3nc(N)ncc3C[C@H]21 | 23.9% | nt | nt | -30.3% | 10.6µM*!
O=C(c1cccc(Cl)c1)C1CCCN(Cc2cccc3cnccc23)C1 (centres undefined) | ? | ? | -1.4% | 44.7µM* | ?
CN(C)CCN(Cc1ccccc1)c1ccnc(N(C)C)c1C#N | ? | ? | -16.0% | 63.1µM* | 7.94µM*
S=C1CN=C(c2ccccc2Cl)c2cc(Cl)ccc2N1 | 11.7% | -23.8% | 18.5% | -18.5% | -4.6%[59 µM]
O=C1NC(=O)C(=Cc2csc3ccccc23)C(=O)N1 | 7.7% | ? | 17.8µM* | -10.6% | 8.91µM*
C=CCc1cccc(C=Nc2c[nH]c(=O)[nH]c2=O)c1O | -0.4% | ? | 10.7% | 39.8µM* | -10.0%
Cc1cccc(-n2c(O)c(/C=C3/C(c4ccccc4)=Nc4ccccc43)c(=O)[nH]c2=O)c1 | -10.4% | 39.8µM* | -15.6% | ? | ?
O=c1c2ccccc2nc(/C=C/c2ccc(O)c(O)c2)n1-c1ccccc1 | -15.0% | ? | -15.1% | -33.6% | 7.94µM*
O=c1[nH]c(=O)n(CCC2=CCCCC2)c(O)c1/C=N/Nc1ccccc1 | 51.4% | -24.1% | 2.3% | -31.1% | 3.55µM*
O=C1NC(=O)N(c2ccccc2)C(=O)/C1=C\C=C\c1ccccc1 | ? | -5.4% | 15.8µM* | -8.3% | nt
Cc1nn(C2CCOC(C)(C)C2)c2c1C(c1ccc3c(c1)OCO3)SCC(=O)N2 (centres undefined) | 26.4% | -7.1% | -2.7% | -24.0% | 12.8%[59 µM]
O=C1NC(=O)N(c2ccccc2)C(=O)/C1=C\c1ccc([N+](=O)[O-])o1 | nt | 39.8µM* | 17.8µM* | nt | 12.6µM*
CC(c1ccccc1)n1cncc1C(=O)N1CCCC1=O (centres undefined) | 16.3% | ? | 17.4% | ? | 50.1µM*
Cc1n[nH]c(C)c1CCCCOc1ccc([N+](=O)[O-])cc1 | 17.8% | -19.7% | 5.7% | -15.0% | 50.1µM*
O=C(Nc1cccc(Cl)c1)c1c(O)c2c(n(Cc3ccccc3)c1=O)CCCC2 | nt | -2.9% | 22.4% | nt | 7.0%
CC12CN3CC(c4ccccc4)(CN(C1)C31CCCCC1)C2=O | 18.7% | 3.3% | 12.8% | 2.1% | 18.3%[59 µM]
CCN1CCN(Cc2cccc(Oc3ccccc3)c2)CC1 | ? | 31.6µM* | ? | 3.16µM* | 3.55µM*
CCCCCCCCCCCCCCCCOC[C@@H](O)COP(=O)([O-])OCC[N+](C)(C)C | nt | nt | 6.9% | nt | 25.6%[59 µM]
CCc1ccc(OCC(=O)N2CCN(CCc3ccncc3)CC2)cc1 | 50.8% | 9.3% | nt | -22.8% | -1.5%[59 µM]
CCCCCNc1c(C(=O)OCC)c(=O)[nH]c2ccccc12 | -14.3% | 8.6% | -13.5% | 56.2µM* | 1.6%[59 µM]
CC/C=C\C/C=C\C/C=C\C/C=C\C/C=C\CCCC(=O)NCC(=O)O | nt | nt | 10.2% | nt | nt
N[C@@H](Cn1cc(I)c(=O)[nH]c1=O)C(=O)O | nt | nt | ? | nt | 35.5µM*
Cc1cc(OCC(=O)N2CCC(C(=O)O)CC2)c2c3c(c(=O)oc2c1)CCCC3 | 8.6% | -19.9% | 23.5% | -22.4% | 12.2%[12.7 µM]
O=C(CN1CCCCC1)c1ccccc1F | 52.5% | -12.5% | 15.9% | -5.8% | 25.1µM*
FC(F)(F)c1ccc2c(c1)N(CCCN1CCN(CCCl)CC1)c1ccccc1S2 | -16.0% | 39.8µM* | 50.1µM* | 15.8µM* | 10µM*
O=C(CN1CCCCC1)c1ccccc1Cl | 37.6% | -0.8% | -17.8% | -22.8% | 1.58µM*
